About 83,000 compounds went through this panel and 20% of them were active in at least one assay; those are over-represented in the sample as a whole.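 Values shown are percent growth following 48 h exposure of cells in 96-well plates to a single concentration of compound; below 10 was considered active.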 Unmarked numbers belong to inactive results. The source made the active and inactive calls.

Some test systems named below: T-47D breast; BT-549 breast; MDA-MB-435 melanoma; SW-620 colon; MCF7 breast; HCT-116 colon; HCC-2998 colon; KM12 colon.
Holding throughout (experiment): NCI-60 one-dose screen, 48 h (100 = growth as untreated, 0 = no growth, -100 = all killed)
Holding throughout (conditions): 10 µM unless noted

For the compound `CNC1(C#N)CCN(Cc2ccccc2)CC1`, the growth was 5.3% (active) with T-47D breast; 203% in the assay on BT-549 breast; 95.4% with MDA-MB-435 melanoma; 105% with SW-620 colon; 102% in the assay with MCF7 breast; 106% with HCT-116 colon. Further, the growth in the assay with HCC-2998 colon was 106%; with KM12 colon, 103%.
As for `Cn1ccnc1C(=O)/C=C/c1ccc(C(=O)Nc2ccc(S(F)(F)(F)(F)F)cc2)cc1`, the growth is 27.8% in the assay with T-47D breast; 39.6% with BT-549 breast; 39.2% with MDA-MB-435 melanoma; 12.5% in the assay on SW-620 colon; 12.5% with MCF7 breast; 3.62% (active) in the assay on HCT-116 colon. Also, the growth in the assay on HCC-2998 colon is 5.66% (active); in the assay with KM12 colon, 16.6%.
On to `CCCCOC(=O)c1ccc(NC(=O)C(C)N2CCOCC2)cc1` (centres undefined), for which the growth is 107% in the assay on T-47D breast; 86.6% in the assay on BT-549 breast; 113% in the assay with MDA-MB-435 melanoma; 101% with SW-620 colon; 106% in the assay with MCF7 breast; 77.6% in the assay on HCT-116 colon. The results for the growth with HCC-2998 colon and in the assay with KM12 colon were 102% and 109%, respectively.
As to `O=c1ccn(C2OC(F)(CO)C(O)C2F)c(=O)[nH]1` (centres undefined), the growth with T-47D breast is 81.2%; in the assay on BT-549 breast, 101%; in the assay with MDA-MB-435 melanoma, 103%; in the assay on SW-620 colon it was 104%; in the assay with MCF7 breast, 91.6%; in the assay with HCT-116 colon, 104%. The growth in the assay with HCC-2998 colon was 99.1%; in the assay on KM12 colon it was 104%.
As for `N=C(N)c1ccc(-c2ccc(-c3ccc(Cl)c(Cl)c3)o2)cc1`, the growth with T-47D breast was 64.3%; in the assay on BT-549 breast it was 90%; with MDA-MB-435 melanoma, -42.1% (active); with SW-620 colon, -73.6% (active); with MCF7 breast it was -68.9% (active); with HCT-116 colon, -83% (active). Further, the figures for the growth in the assay with HCC-2998 colon and in the assay with KM12 colon were -75.7% (active) and -84.2% (active), respectively.
`O=C1Nc2ccccc2/C1=N/N=C/c1c[nH]c2ccccc12`: the growth was 61% with T-47D breast; 92.7% with BT-549 breast; 73.8% in the assay with MDA-MB-435 melanoma; 71.5% in the assay on SW-620 colon; 72.5% in the assay with MCF7 breast; 72.4% in the assay on HCT-116 colon. Moreover, the growth in the assay with HCC-2998 colon is 101%; with KM12 colon it was 28.5%.
With `c1ccc2[nH]c(SSc3nc4ncncc4[nH]3)nc2c1`, the growth in the assay on T-47D breast is 46.5%; in the assay on BT-549 breast, 46.7%; in the assay on MDA-MB-435 melanoma, 19.7%; with SW-620 colon it was 36.3%; in the assay on MCF7 breast, 9.76% (active); with HCT-116 colon, 20.8%. In addition, the growth with HCC-2998 colon is 18.2%; in the assay on KM12 colon, 15.1%.
In the case of `CC12CC(C#N)CCC1O2` (centres undefined), the growth in the assay on T-47D breast is 116%; in the assay with BT-549 breast, 111%; in the assay with MDA-MB-435 melanoma, 121%; in the assay with SW-620 colon it was 97.3%; with MCF7 breast, 97.9%; with HCT-116 colon, 108%. Further, the growth is 114% in the assay on HCC-2998 colon and 113% in the assay on KM12 colon.
Turning to `O=c1[nH]c(NCc2nnnn2-c2ccc(Br)cc2)nc2sc3c(c12)CCCC3`, the growth in the assay on T-47D breast is 74.3%; with BT-549 breast, 104%; in the assay with MDA-MB-435 melanoma, 97.4%; in the assay with SW-620 colon, 93.7%; with MCF7 breast, 92%; with HCT-116 colon, 81.2%. Besides, the growth in the assay with HCC-2998 colon was 110%; in the assay with KM12 colon, 96.1%.
As to `N#C/C(=C\c1ccc2c(c1)OCO2)n1nnc2ccccc21`, the growth with T-47D breast is 26.2%; in the assay on BT-549 breast, 30.3%; in the assay on MDA-MB-435 melanoma, -69.1% (active); with SW-620 colon, 12%; with MCF7 breast it was 10.3%; in the assay with HCT-116 colon, 5.72% (active). The growth was -9.93% (active) in the assay with HCC-2998 colon and -16.2% (active) with KM12 colon.
On to `NC(N)=N/N=C/c1ccc(Br)cc1`, for which the growth in the assay with T-47D breast is -26.9% (active); with BT-549 breast it was 92.3%; with MDA-MB-435 melanoma, -33.1% (active); in the assay with SW-620 colon, 16.8%; with MCF7 breast, 4.98% (active); in the assay with HCT-116 colon it was -26.3% (active). Besides, the growth with HCC-2998 colon is 56.7%; with KM12 colon, 18.3%.
Take `Cc1nn(Cc2ccccc2)cc1C(=O)Nc1sc2c(c1C(N)=O)CCC(=O)C2`: the growth in the assay on T-47D breast was 10.5%; in the assay with BT-549 breast it was 10.4%; in the assay on MDA-MB-435 melanoma, 16.7%; in the assay on SW-620 colon, 13.4%; in the assay with MCF7 breast, 13.6%; in the assay with HCT-116 colon it was 6.74% (active). The values for the growth in the assay on HCC-2998 colon and in the assay on KM12 colon were 80.6% and 13.5%, respectively.
On to `CN(C)CCN1C(=O)c2cccc3c(-c4ccc(-c5nc6c7ccccc7c7ccccc7c6[nH]5)cc4)ccc(c23)C1=O`, for which the growth in the assay with T-47D breast is 86.7%; in the assay on BT-549 breast, 104%; in the assay on MDA-MB-435 melanoma, 114%; in the assay on SW-620 colon, 86%; in the assay with MCF7 breast, 36.2%; with HCT-116 colon, 65.1%. Moreover, the growth in the assay on HCC-2998 colon is 104%; in the assay with KM12 colon, 75.8%.

These data come from PubChem BioAssay (NCI).
